Experimental data: PubChem BioAssay AID485290 (National Center for Advancing Translational Sciences (NCATS), 2010)
Several values for one entry are separate records, joined by “and”; a condition that tells them apart may be missing. Identical values can stand only once. Among all 350,000 compounds or so, about 990 (0.28%) were called active. Not shown: some 2% with an inconclusive outcome. The call rests on the fitted dose curve; in most records, active means well fitted inhibition curve with a large enough effect; inconclusive means small, poorly fitted or top-dose-only effect; inactive means no such curve, though single readings can be large or run the other way. The sample as a whole holds a higher share of actives than the screen did. Where a structure was tested more than once in an assay, its records may differ in their call.

molecular target: Tyrosyl-DNA phosphodiesterase 1 (Homo sapiens) (UniProt Q9NUW8); assay: qHTS Assay for Inhibitors of Tyrosyl-DNA Phosphodiesterase (TDP1); conditions: recombinant TDP1, AlphaScreen DNA substrate cleavage; series mostly up to 130 µM; activity change, negative = inhibition: at the top concentration; further: nearly all actives have a fitted effect of over 40% in size
Sequence (Q9NUW8 whole entry, looked up): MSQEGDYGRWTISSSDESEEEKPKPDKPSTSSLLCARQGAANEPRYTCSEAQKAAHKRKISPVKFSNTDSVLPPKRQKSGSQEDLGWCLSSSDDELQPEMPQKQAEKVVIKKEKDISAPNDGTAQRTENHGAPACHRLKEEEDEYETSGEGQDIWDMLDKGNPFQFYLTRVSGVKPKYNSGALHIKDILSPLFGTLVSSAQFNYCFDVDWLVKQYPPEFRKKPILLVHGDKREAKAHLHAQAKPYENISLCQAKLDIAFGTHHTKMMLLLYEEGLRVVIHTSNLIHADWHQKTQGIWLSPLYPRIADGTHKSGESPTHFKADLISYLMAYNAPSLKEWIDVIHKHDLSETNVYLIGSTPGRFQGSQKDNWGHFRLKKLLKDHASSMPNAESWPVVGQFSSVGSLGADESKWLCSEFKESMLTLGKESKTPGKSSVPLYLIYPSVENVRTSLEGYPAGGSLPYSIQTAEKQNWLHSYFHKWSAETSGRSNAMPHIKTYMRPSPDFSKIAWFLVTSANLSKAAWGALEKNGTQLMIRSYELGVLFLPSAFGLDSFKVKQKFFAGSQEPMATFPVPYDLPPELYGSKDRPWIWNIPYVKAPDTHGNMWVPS
From the text: NIH Molecular Libraries Probe Production Network [MLPCN]
NIH Chemical Genomics Center [NCGC]
Assay Provider: Yves Pommier and Christophe Marchand, National Cancer Institute
Assay Title: qHTS Assay for Inhibitors of Tyrosyl-DNA Phosphodiesterase (TDP1); further: nearly all actives have a fitted effect of over 40% in size
Human tyrosyl-DNA phosphodiesterase I (Tdp1) is a rational anticancer target because this enzyme is involved in the repair of DNA lesions created by the trapping of human DNA topoisomerase I (Top1) following treatment by anticancer agents such as camptothecins. Recombinant Tdp1 was expressed and purified from E. coli in the laboratory (Anthony et al, Nucleic Acids Research, 2007, Vol. 35, 4474-4484). A Tdp1 DNA substrate bearing a 5' biotin and a 3' phospho-tyrosine was obtained by custom synthesis. This oligonucleotidic DNA substrate was subsequently coupled to a fluorescein isothiocyanate (FITC) group via the free amino group present on the phospho-tyrosine. Tdp1 was screened against the NCGC small molecule library using the AlphaScreen (AS) detection method in which a streptavidin donor AS bead is bound at the 5' end and an anti-FITC AS acceptor bead is bound at the 3' end of the DNA oligonucleotidic substrate. In the presence of Tdp1, the enzyme cleaves the tyrosine-FITC group, leaving a 3' end phosphate on the DNA substrate. This cleavage reaction results in a loss of signal in AS.
[1] 3 ul of buffer is dispensed in columns 3 & 4 as negative control (no enzyme and maximum signal),
[2] 3 ul of enzyme (1 nM final) is dispensed in columns 1,2, 5-48,
[3] 1 ul of substrate (15 nM final) is dispensed throughout the plate,
[4] 1 ul of AS donor/acceptor bead mix (10 ug/ml final) is dispensed throughout the plate
3 ul of Tdp1 enzyme is dispensed to 1536-well Kalypsys black solid bottom plates. Compounds and controls (23 nl) are transferred via Kalypsys Pin Tool. The plates are incubated for 15 min at room temperature, and then 1 ul of substrate is added to start the reaction. After 5 min incubation at room temperature, 1 ul of AS donor/acceptor bead mix is added and the plates are further incubated for 10 min at room temperature. The detection is then performed on a PerkinElmer Envision reader.
On the % scale 0 is the no-effect control and ±100 the full control effect; potency means the concentration at half of the fitted maximal effect.

Row | Compound | Potency | activity change, negative = inhibition
1 | CN1[C@H]2CC(OC(=O)[C@@H](CO)c3ccccc3)C[C@H]1[C@H]1O[C@H]12 (stereo not given in full) |  | 5.13% [at 21 µM] (inactive)
2 | O=C(O)c1cc[c]([Sb](=[O])([OH])[OH])cc1[N+](=O)[O-] | 1.58 µM (active) | 
3 | CC(C)Nc1nc(Cl)nc(NC(C)C)n1 | inactive and 28.2 µM (active) | 
4 | C[C@@H]1C[C@H]2CC[C@H](O2)[C@H](C)C(=O)O[C@@H](C)C[C@@H]2CC[C@@H](O2)[C@@H](C)C(=O)O[C@H](C)C[C@H]2CC[C@H](O2)[C@H](C)C(=O)O[C@@H](C)C[C@@H]2CC[C@@H](O2)[C@@H](C)C(=O)O1 |  | 8.2% (inactive)
5 | CCCCC/C=C\C/C=C\C/C=C\C/C=C\CCCCCC(=O)NCCO | inactive and 39.8 µM (active) | 
6 | Cc1cccc2c3c(ccc12)C1=C(C(=O)C3=O)C(C)CO1 (stereo not given) |  | 22.4% (inactive)
7 | CC(CCC(=O)O)C1CCC2C3C(O)C[C@@H]4CC(O)CC[C@@]4(C)C3CC[C@@]12C (stereo not given in full) | inactive | 
8 | O=NO | inactive | 
9 | CC(=O)[O][Sn]([c]1ccccc1)([c]1ccccc1)[c]1ccccc1 |  | 6.23% (inactive)
10 | CCC(CCC(C)C1CCC2C3CC=C4CC(O)CC[C@@]4(C)C3CC[C@@]12C)C(C)C (stereo not given in full) |  | 5.38% (inactive)
11 | C=CC#N |  | -7.61% (inactive)
12 | CCN(CC)c1nc(C)cc(OP(=S)(OC)OC)n1 |  | 8.2% (inactive)
13 | CCCCCCCCCCCCN=C(N)N |  | 0.984% (inactive)
14 | CC(=O)CC(C)C |  | 15.5% (inactive)
15 | Nc1ccc(-c2ccc(N)c(N)c2)cc1N |  | 19.3% (inactive)
16 | CN(C)C[C@H]1CCCC[C@]1(O)c1cccc(O)c1 |  | -0.328% (inactive)
17 | S=P(c1ccccc1)(c1ccccc1)c1c(-c2ccccc2)[nH]c2ccccc12 |  | 1.74% (inactive)
18 | O=C1CCc2cccc3c2N1CC3 |  | 4.92% (inactive)
19 | CC(C)(O/N=C(\C(=O)N[C@@H]1C(=O)N2C(C(=O)[O-])=C(C[n+]3ccccc3)CS[C@@H]12)c1csc(N)n1)C(=O)O | 12.6 µM (active) | 
20 | CCCCC/C=C\C/C=C\C/C=C\CCCCCCC(=O)NCCO | inactive | 
